From PubChem BioAssay
Active and inactive are the calls of the source.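 Rule for the calls, unless noted: active = viability at or below 10% of carrier control in both of two separate runs; inconclusive = viability at or below 10% in only one of the two runs; inactive = the rest.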

Target: Receptor tyrosine-protein kinase erbB-2 (Homo sapiens) (UniProt P04626)
Assay: Her2 expression decrease, cell viability multiplex – SKBR3 breast tumor cells, AlphaScreen, ATP viability, primary screen (AID 461;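 active = Her2 level under about 52% in both replicate screens, with viability over 70% of control, limit read from the data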;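 note: lower value means less Her2 protein in the cells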)
Conditions: 18-24 h, at 10 µM, stronger effect = lower value

Receptor tyrosine-protein kinase erbB-2 (Homo sapiens), sequence (P04626 whole entry, looked up): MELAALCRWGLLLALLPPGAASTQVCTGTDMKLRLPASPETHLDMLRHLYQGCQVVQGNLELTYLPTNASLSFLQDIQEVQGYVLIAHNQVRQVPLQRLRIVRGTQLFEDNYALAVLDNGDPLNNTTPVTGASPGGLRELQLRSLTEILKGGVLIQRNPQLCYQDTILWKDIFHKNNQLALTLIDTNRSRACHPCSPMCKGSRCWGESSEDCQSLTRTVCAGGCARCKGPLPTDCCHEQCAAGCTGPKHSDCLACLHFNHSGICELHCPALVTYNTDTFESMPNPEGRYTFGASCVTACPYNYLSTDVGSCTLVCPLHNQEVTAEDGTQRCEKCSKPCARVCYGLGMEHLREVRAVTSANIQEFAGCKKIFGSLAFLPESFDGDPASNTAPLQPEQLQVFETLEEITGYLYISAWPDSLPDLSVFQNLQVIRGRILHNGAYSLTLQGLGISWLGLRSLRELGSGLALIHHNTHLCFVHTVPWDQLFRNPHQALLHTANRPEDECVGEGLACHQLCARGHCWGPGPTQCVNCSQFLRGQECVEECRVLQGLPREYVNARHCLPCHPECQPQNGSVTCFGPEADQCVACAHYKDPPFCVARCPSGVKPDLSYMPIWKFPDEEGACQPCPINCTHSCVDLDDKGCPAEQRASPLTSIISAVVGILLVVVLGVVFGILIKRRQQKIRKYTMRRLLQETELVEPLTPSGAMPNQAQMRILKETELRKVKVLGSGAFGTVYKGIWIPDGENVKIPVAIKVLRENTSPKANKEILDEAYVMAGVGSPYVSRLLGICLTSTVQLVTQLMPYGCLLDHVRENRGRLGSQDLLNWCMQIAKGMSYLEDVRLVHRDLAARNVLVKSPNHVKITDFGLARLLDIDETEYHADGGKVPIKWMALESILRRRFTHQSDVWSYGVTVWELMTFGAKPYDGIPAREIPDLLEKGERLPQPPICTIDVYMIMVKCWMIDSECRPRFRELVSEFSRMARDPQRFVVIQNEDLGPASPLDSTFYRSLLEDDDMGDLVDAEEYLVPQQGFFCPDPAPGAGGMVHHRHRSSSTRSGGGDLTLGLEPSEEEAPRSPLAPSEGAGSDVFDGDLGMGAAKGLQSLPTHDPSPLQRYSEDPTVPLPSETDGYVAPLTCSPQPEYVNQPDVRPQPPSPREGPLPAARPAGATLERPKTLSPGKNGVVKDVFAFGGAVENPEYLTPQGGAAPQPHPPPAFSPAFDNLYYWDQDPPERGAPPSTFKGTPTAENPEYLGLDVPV

Q: For `CCN(CCCNS(=O)(=O)c1ccc2c(c1)oc(=O)n2C)c1cccc(C)c1`, which Her2 level is on record?
A: Its Her2 level is 100% (inactive).

Q: Which Her2 level does the source give for `COc1ccc(OC)c(C2=NOC(C(=O)Nc3c(C)n(C)n(-c4ccccc4)c3=O)C2)c1` (stereo not given) here?
A: Its Her2 level is 96% (inactive).

Q: With `O=C(Cn1cc2c(n1)CCCCC2)N1CCc2ccccc2C1` as the compound, how does the Her2 level read?
A: The Her2 level was 114% (inactive).

Q: For `Cn1c(=O)c2c(nc(SCCCC#N)n2Cc2c(F)cccc2Cl)n(C)c1=O`, which Her2 level is on record?
A: The Her2 level was 108% (inactive).

Q: Which Her2 level does the source give for `CCN1CCN(Cc2ccc(NC(=O)Nc3ccccc3)cc2)CC1` here?
A: The Her2 level was 106% (inactive).

Q: Which Her2 level does the source give for `CCOC(=O)N1CCN(Cc2nc3c(c(=O)n(C)c(=O)n3C)n2Cc2ccccc2)CC1` here?
A: The Her2 level was 106% (inactive).

Q: For `COCCCNC(=O)Cn1cc2c(n1)CCC(C)C2` (stereo not given), which Her2 level is on record?
A: Its Her2 level is 100% (inactive).

Q: With `C=CCc1ccccc1OCCCCN1CCCC1` as the compound, how does the Her2 level read?
A: The Her2 level was 101% (inactive).

Q: Which Her2 level does the source give for `COc1ccc(OCC(=O)N2CC3(C)CC2CC(C)(C)C3)cc1` (stereo not given) here?
A: Its Her2 level is 84% (inactive).

Q: Which Her2 level does the source give for `O=C1c2ccccc2C(Nc2ccc(-c3nc4ccccc4[nH]3)cc2)N1Cc1ccco1` (stereo not given) here?
A: Its Her2 level is 102% (inactive).

Q: For `CCCNc1nc(N2CCOCC2)nc(N2CCOCC2)n1`, which Her2 level is on record?
A: Its Her2 level is 110% (inactive).

Q: Which Her2 level does the source give for `COCCn1c(SCC(=O)Nc2ccc3c(c2)OCCO3)nc2c(c1=O)SC(C)C2` (stereo not given) here?
A: Its Her2 level is 110% (inactive).

Q: For `COc1ccc(NC(=O)C2CCCN2S(=O)(=O)c2cccc3cccnc23)c(OC)c1` (stereo not given), which Her2 level is on record?
A: Its Her2 level is 106% (inactive).

Q: For `CCOC(=O)Cn1ncc(-c2ccccc2)c1N`, which Her2 level is on record?
A: Its Her2 level is 72% (inactive).

Q: Which Her2 level does the source give for `O=C(O)C1CC(=O)N(CCOc2ccccc2)C1` (stereo not given) here?
A: Its Her2 level is 126% (inactive).

Q: For `Cc1ccc(-n2c3c(cc(C(=O)NCCCN4CCOCC4)c2=O)C(=O)CC(C)(C)C3)cc1`, which Her2 level is on record?
A: The Her2 level was 110% (inactive).

Q: For `CCOC(=O)C1CCN(Cc2ccc(OC)c(C)c2OC)CC1`, which Her2 level is on record?
A: Its Her2 level is 97.5% (inactive).

Q: For `COc1ccc(C(C)N2CC34C=CC(O3)C(C(=O)OCC(C)C)C4C2=O)cc1` (stereo not given), which Her2 level is on record?
A: Its Her2 level is 89.5% (inactive).

Q: Which Her2 level does the source give for `Cc1c(NC(=O)C2CCCCN2S(=O)(=O)c2ccc(Cl)cc2)c(=O)n(-c2ccccc2)n1C` (stereo not given) here?
A: The Her2 level was 120% (inactive).

Q: Which Her2 level does the source give for `CC(C)(NC(=O)N1CCCC1)c1cccc(C(C)(C)NC(=O)N2CCCC2)c1` here?
A: The Her2 level was 81.5% (inactive).

Q: For `CC(C)NC(=O)c1ccc2c(c1)nnn2C`, which Her2 level is on record?
A: The Her2 level was 84% (inactive).

Q: With `Cc1ccc(C(=O)CC2(O)C(=O)N(C)c3ccc(Br)cc32)c(C)c1` (stereo not given) as the compound, how does the Her2 level read?
A: The Her2 level was 88.5% (inactive).

Q: For `Cc1ccc(NC(=O)CN(c2ccc3c(c2)OCO3)S(=O)(=O)c2c(C)n[nH]c2C)cc1`, which Her2 level is on record?
A: The Her2 level was 83% (inactive).

Q: Which Her2 level does the source give for `COc1ccc(N2CCN(Cc3nc4c(c(=O)n(C)c(=O)n4C)n3Cc3ccccc3C)CC2)cc1` here?
A: Its Her2 level is 81% (inactive).

Q: For `CN(C(=O)c1ccco1)c1nnc(C23CC4CC(CC(C4)C2)C3)s1`, which Her2 level is on record?
A: Its Her2 level is 87% (inactive).

Q: With `CCCC(=O)C1=C(N(C)c2ccccc2)CC(C)(C)C(C(=O)OC)C1=O` (stereo not given) as the compound, how does the Her2 level read?
A: The Her2 level was 81% (inactive).

Test system: not listed separately
Assay: reduced viability of SK-BR-3 breast cancer cells – cell-based, 24 h, human, pilot screen (AID 572);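 note: compound exposure lasted between 18 and 24 h rather than exactly 24 h; 100% = carrier-treated control wells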
Conditions: SK-BR-3 viability, CellTiter-Glo luminescence, at 10 µM, stronger effect = lower value

Q: Which viability does the source give for `O=C(c1ccc2nc(N3CCCCC3)sc2c1)N1CCN(c2ccccn2)CC1` here?
A: Its viability is 87% (inactive).

Q: With `CC(C)CCNC(=O)Cn1c(NCCC(C)C)nc2c1c(=O)n(C)c(=O)n2C` as the compound, how does the viability read?
A: Its viability is 121% (inactive).

Q: For `CC(=O)NC(C)c1nc2ccccc2n1C(C)C` (stereo not given), which viability is on record?
A: The viability was 90% (inactive).

Q: Which viability does the source give for `NC(=O)CSc1cn(CCNC(=O)c2cccs2)c2ccccc12` here?
A: The viability was 99.5% (inactive).

Q: With `Cc1cccc(C2CC(c3ccc(Cl)cc3)Nc3nc(N)nn32)c1` (stereo not given) as the compound, how does the viability read?
A: Its viability is 91% (inactive).

Q: With `CCOC(=O)CN1CC23C=CC(O2)C(C(=O)Nc2ccc(C(C)=O)cc2)C3C1=O` (stereo not given) as the compound, how does the viability read?
A: Its viability is 87% (inactive).

Q: Which viability does the source give for `CCCSc1nnc(N2C(=O)CC(c3ccsc3)C3=C2CCCC3=O)s1` (stereo not given) here?
A: The viability was 92.5% (inactive).

Q: For `O=C(CN1CCN(Cc2ccc(F)cc2Cl)C1=O)NCCCN1CCOCC1`, which viability is on record?
A: The viability was 99% (inactive).

Q: With `CN(C)CCCN1C(=O)CSC1c1ccccc1` (stereo not given) as the compound, how does the viability read?
A: Its viability is 100% (inactive).

Q: For `COC(=O)Cn1c(=O)c2c(nc3n2CC(C)CN3c2ccc(C)c(C)c2)n(C)c1=O` (stereo not given), which viability is on record?
A: The viability was 90.5% (inactive).

Q: With `CCCSC1=C(C#N)C(c2cc(OC)ccc2OC)CC(=O)N1` (stereo not given) as the compound, how does the viability read?
A: Its viability is 93% (inactive).

Q: With `O=C(Nc1ccc(CN2CCOCC2)cc1)c1cc2ccccn2n1` as the compound, how does the viability read?
A: Its viability is 100% (inactive).

Q: With `CCN(CC)CCn1c(=N)n(CCO)c2ccccc21` as the compound, how does the viability read?
A: Its viability is 94.5% (inactive).

Q: Which viability does the source give for `CCN(CCCNS(=O)(=O)c1ccc2c(c1)oc(=O)n2C)c1cccc(C)c1` here?
A: Its viability is 88% (inactive).

Q: For `COc1ccc(OC)c(C2=NOC(C(=O)Nc3c(C)n(C)n(-c4ccccc4)c3=O)C2)c1` (stereo not given), which viability is on record?
A: The viability was 88.5% (inactive).

Q: Which viability does the source give for `O=C(Cn1cc2c(n1)CCCCC2)N1CCc2ccccc2C1` here?
A: Its viability is 116% (inactive).

Q: Which viability does the source give for `Cn1c(=O)c2c(nc(SCCCC#N)n2Cc2c(F)cccc2Cl)n(C)c1=O` here?
A: Its viability is 102% (inactive).

Q: With `CCN1CCN(Cc2ccc(NC(=O)Nc3ccccc3)cc2)CC1` as the compound, how does the viability read?
A: The viability was 82% (inactive).

Q: With `CCOC(=O)N1CCN(Cc2nc3c(c(=O)n(C)c(=O)n3C)n2Cc2ccccc2)CC1` as the compound, how does the viability read?
A: Its viability is 104% (inactive).

Q: With `COCCCNC(=O)Cn1cc2c(n1)CCC(C)C2` (stereo not given) as the compound, how does the viability read?
A: Its viability is 112% (inactive).

Q: Which viability does the source give for `C=CCc1ccccc1OCCCCN1CCCC1` here?
A: The viability was 70.5% (inactive).

Q: For `COc1ccc(OCC(=O)N2CC3(C)CC2CC(C)(C)C3)cc1` (stereo not given), which viability is on record?
A: Its viability is 96% (inactive).

Q: For `O=C1c2ccccc2C(Nc2ccc(-c3nc4ccccc4[nH]3)cc2)N1Cc1ccco1` (stereo not given), which viability is on record?
A: Its viability is 90.5% (inactive).

Q: Which viability does the source give for `CCCNc1nc(N2CCOCC2)nc(N2CCOCC2)n1` here?
A: The viability was 97.5% (inactive).

Q: With `COCCn1c(SCC(=O)Nc2ccc3c(c2)OCCO3)nc2c(c1=O)SC(C)C2` (stereo not given) as the compound, how does the viability read?
A: The viability was 95% (inactive).

Q: With `COc1ccc(NC(=O)C2CCCN2S(=O)(=O)c2cccc3cccnc23)c(OC)c1` (stereo not given) as the compound, how does the viability read?
A: The viability was 96% (inactive).

Q: Which viability does the source give for `CCOC(=O)Cn1ncc(-c2ccccc2)c1N` here?
A: The viability was 101% (inactive).

Q: Which viability does the source give for `O=C(O)C1CC(=O)N(CCOc2ccccc2)C1` (stereo not given) here?
A: The viability was 105% (inactive).

Q: With `Cc1ccc(-n2c3c(cc(C(=O)NCCCN4CCOCC4)c2=O)C(=O)CC(C)(C)C3)cc1` as the compound, how does the viability read?
A: The viability was 109% (inactive).

Q: For `CCOC(=O)C1CCN(Cc2ccc(OC)c(C)c2OC)CC1`, which viability is on record?
A: Its viability is 88.5% (inactive).

Q: With `COc1ccc(C(C)N2CC34C=CC(O3)C(C(=O)OCC(C)C)C4C2=O)cc1` (stereo not given) as the compound, how does the viability read?
A: The viability was 103% (inactive).

Q: Which viability does the source give for `Cc1c(NC(=O)C2CCCCN2S(=O)(=O)c2ccc(Cl)cc2)c(=O)n(-c2ccccc2)n1C` (stereo not given) here?
A: The viability was 112% (inactive).

Q: Which viability does the source give for `CC(C)(NC(=O)N1CCCC1)c1cccc(C(C)(C)NC(=O)N2CCCC2)c1` here?
A: The viability was 98% (inactive).

Q: Which viability does the source give for `CC(C)NC(=O)c1ccc2c(c1)nnn2C` here?
A: Its viability is 94% (inactive).

Q: Which viability does the source give for `Cc1ccc(C(=O)CC2(O)C(=O)N(C)c3ccc(Br)cc32)c(C)c1` (stereo not given) here?
A: The viability was 85% (inactive).

Q: Which viability does the source give for `Cc1ccc(NC(=O)CN(c2ccc3c(c2)OCO3)S(=O)(=O)c2c(C)n[nH]c2C)cc1` here?
A: The viability was 92% (inactive).

Q: With `COc1ccc(N2CCN(Cc3nc4c(c(=O)n(C)c(=O)n4C)n3Cc3ccccc3C)CC2)cc1` as the compound, how does the viability read?
A: Its viability is 92.5% (inactive).

Q: With `CN(C(=O)c1ccco1)c1nnc(C23CC4CC(CC(C4)C2)C3)s1` as the compound, how does the viability read?
A: Its viability is 86% (inactive).

Q: For `CCCC(=O)C1=C(N(C)c2ccccc2)CC(C)(C)C(C(=O)OC)C1=O` (stereo not given), which viability is on record?
A: Its viability is 95% (inactive).
